Hits are enriched below; roughly 10% of the tested compounds scored in any of these assays.
CtBP-E1A blk = blocks the CtBP interaction with E1A; AID 651724; activity change, % (test concentration not listed); hit rate 0.49% among 340,000; AlphaScreen GST-E1A/His-CtBP binding, 1536-well; stronger effect = lower value; in the data active = activity change below about -65%; inconclusive = mostly about -30% to -63%
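Protein mix (5X: 125 nM each GST-E1A, His-CtBP) was incubated with pinned compound 2 h at 37 deg C in dark, in 50 mM Tris pH 8.0 buffer with 300 mM NaCl. Glutathione donor and nickel acceptor beads followed; AlphaScreen signal read after 1 h.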
Six1-Eya2 inh = blocks human Six1 binding to Eya2; Q15475+O00167; AlphaScreen GST-Six1/His-Eya2 binding, biochemical; stronger effect = lower value; activity change, % (concentration not given with the values); hit rate 0.56% among 360,000; AID 651725; in the data active = activity change below about -65%; inconclusive = mostly about -30% to -63%
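GST-Six1 + His-Eya2 (5X stock: 250/500 nM); Tris pH 8.0, 300 mM NaCl, 0.05% BSA, 0.02% Tween 20; GSH donor/Ni acceptor beads; 1 h 37 °C dark; AlphaScreen readout.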
G9a block = G9a (human) methyltransferase inhibition | Q96KQ7 | G9a H3K9 monomethylation, AlphaScreen, 2 h | Potency, µM (top dose mostly 102 µM), most hits filed as inhibitors | hit rate 8.8% among 350,000; also: nearly all actives have a fitted effect of over 75% in size
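Chemiluminescent proximity detection of H3K9 monomethylation, read after 10 min bead incubation in the dark. Reaction: 20 nM G9a, 500 nM biotin-H3K9 peptide, 20 uM SAM cofactor, 2 h, room temperature, following 15 min enzyme-compound preincubation.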
HP1b chromo inh = blocks HP1-beta chromodomain binding to methylated histone tails | P83916 | AlphaScreen HP1-beta / biotin-H3K9me3 peptide binding | Potency, µM (series often up to 114 µM), most hits filed as inhibitors | hit rate 0.56% among 390,000; also: nearly all actives have a fitted effect of over 70% in size
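Compound inhibition of the preformed complex between 50 nM HP1-beta and 50 nM biotinylated H3K9me3 peptide was read by AlphaScreen. Buffer was PBS pH 7.4 with 0.01% Tween-20. Incubations ran 30 min at room temperature, with 10 ug/mL donor/acceptor beads.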
BAZ2B inh = blocks human BAZ2B. Potency, µM (series often up to 114 µM), most hits filed as inhibitors. AlphaScreen BAZ2B-H3K14Ac peptide displacement. hit rate 4.4% among 360,000. AID 504333. Q9UIF8; also: nearly all actives have a fitted effect of over 60% in size
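Inhibition is scored as reduced AlphaScreen emission. The BAZ2B/b-H3(5-23)K14Ac complex (50 nM each) in PBS pH 7.4, 0.01% Tween-20 meets compound (up to 110 uM) for 30 min at RT before bead addition.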
JMJD2A Tudor inh = blocks the human JMJD2A Tudor domain. hit rate 4.4% among 390,000. AlphaScreen JMJD2A-Tudor / H3K4me3 peptide binding. Potency, µM (titrated, usually from 114 µM), usual class: inhibitors; also: nearly all actives have a fitted effect of over 50% in size
Hits are given with their value; – = inactive; ? = inconclusive; · = no result given; [ ] = remark or other dose. Unless noted, calls follow the shape of the dose curve; as a rule, active = well fitted inhibition curve with a large enough effect; inconclusive = small, poorly fitted or top-dose-only effect; inactive = no such curve, though single readings can be large or run the other way.

SMILES	CtBP-E1A blk	Six1-Eya2 inh	G9a block	HP1b chromo inh	BAZ2B inh	JMJD2A Tudor inh
O=C(N/N=C/c1cccs1)c1ccccn1	–	–	6.3µM	–	?	–
O=C(Nc1cccc(N2CCCC2)c1)c1cccs1	–	–	3.2µM	?	?	?
CNC(=O)c1cnc2sc(N3CCC(C)CC3)nn2c1=O	·	·	–	–	–	–
CN(C)c1ccc(/C(=N\O)C(F)(F)F)cc1	–	–	–	–	–	–
C#CCOc1ccc(/C=C2/C(=O)NN(c3ccc(F)cc3)C2=O)cc1OC	–	–	35µM	–	–	–
CC1CCN(S(=O)(=O)c2ccc(NC(=O)CN3CCCCCC3)cc2)CC1	–	–	?	–	–	–
Clc1ccc(-c2ccc(C=Nc3ccc(N4CCOCC4)cc3)o2)c(Cl)c1	–	–	35µM	–	–	?
CC(C)(C)c1ccc(OCCNC(=O)c2ncn[nH]2)cc1	-66	-67	–	–	11µM	–
O=C1CC(c2ccco2)CC(O)=C1C=NCCO (configuration not stated)	–	–	79µM	–	–	–
Cc1c(CCC(=O)NCCCn2ccnc2)c(=O)oc2c(C)c3occ(C(C)(C)C)c3cc12	–	–	·	–	25µM	?
COc1cc2sc3cc(NCc4ccc5c(c4)OCO5)ccc3c(=O)c2cc1OC	–	–	·	–	·	–
Cn1ccnc1SCC(=O)c1cc2ccccc2o1	–	–	39.8µM	–	?	?
C=CCc1cc(OC)ccc1OCCOCCN1CCc2ccccc2C1	–	–	11µM	?	56µM	0.89µM
COCCNC(=S)NN(c1ccccc1)c1ccccc1	–	–	28µM	–	–	–
OCCCc1n[nH]c(=S)n1-c1ccccc1	–	–	?	–	–	–
COc1ccc(NC(=O)c2ccccc2SC)c(OC)c1	–	–	18µM	–	–	–
COc1ccc(-c2[nH]ncc2CN2CCCC(C(=O)c3cccc(OC)c3)C2)cc1 (configuration not stated)	–	–	45µM	–	–	–
O=C(O)c1ccccc1OC1=NS(=O)(=O)c2ccccc21	·	·	·	·	·	79.4µM
COc1cc2[nH]c(=O)n(CCCC(=O)NCc3ccccc3)c(=O)c2cc1OC	·	·	–	–	–	–
CCn1c(-c2cccc(S(=O)(=O)N3CCCC3)c2)n[nH]c1=S	·	–	8.9µM	–	–	6.3µM
Cc1ccc(C(=O)O/N=C(\N)Cc2cccs2)c(Cl)c1	–	–	–	–	–	–
O=C(Cc1ccc(Cl)cc1)NN1C(=O)c2ccccc2C1=O	–	–	–	–	–	–
CCOc1ccc(-n2nc3ccc(NC(=O)Cc4ccccc4)cc3n2)cc1	·	·	–	–	–	–
COc1ccc(/C(O)=C2/C(=O)C(=O)N(CCN3CCNCC3)C2c2cccc([N+](=O)[O-])c2)cc1 (configuration not stated)	–	–	?	–	–	–
O=C1C(=O)N(CCc2c[nH]c3ccccc23)C(c2cccnc2)/C1=C(/O)c1ccccc1 (configuration not stated)	·	·	50µM	·	–	·
SMILES	CtBP-E1A blk	Six1-Eya2 inh	G9a block	HP1b chromo inh	BAZ2B inh	JMJD2A Tudor inh
CCN(CC)S(=O)(=O)c1cccc(-c2n[nH]c(=S)n2C(C)COC)c1 (configuration not stated)	–	–	10µM	–	–	3.5µM
O=C1c2ccccc2-c2onc3c(Br)cc(NC4CCCCC4)c1c23	·	·	–	–	–	–
CC(=O)Nc1ccc(NC(=O)CSc2nc(N)c(NC(=O)c3ccco3)c(=O)[nH]2)cc1	–	–	–[12.7 µM]	–	50µM	–
CO[C@H]1C=CO[C@@]2(C)Oc3c(C)c(O)c4c(O)c(c(C=NN5CCN(C)CC5)c(O)c4c3C2=O)NC(=O)C(C)=CC=C[C@H](C)[C@H](O)[C@@H](C)[C@@H](O)[C@@H](C)[C@H](OC(C)=O)[C@@H]1C	–	–	?	–	45µM	?
Cc1[nH]c2ccccc2c1C1(O)C(=O)N(Cc2ccccc2)c2ccc(Cl)cc21 (configuration not stated)	·	·	?	–	?	?
CN1CCC(Oc2ccc(Sc3ccccc3)cc2)CC1	–	–	–	–	–	–
CCN1CCC(Nc2ccnc3cc(Cl)ccc23)CC1	–	–	32µM	–	–	–
Cc1ccc(CN2CCc3[nH]c(=S)[nH]c(=O)c3C2)cc1	·	–	?	–	–	–
COc1ccc(C(=O)CC(Nc2ccc([N+](=O)[O-])cc2)c2ccc(OC)cc2)cc1 (configuration not stated)	–	–	?	–	–	?
Cc1[nH]c(=S)c(C#N)c(-c2ccccc2)c1C(=O)Nc1ccccc1	–	–	?	–	–	79µM
CSCC(CO)NS(=O)(=O)c1ccc(C)cc1 (configuration not stated)	–	–	–	–	–	–

Source: PubChem BioAssay
